The text below walks through data of PubChem BioAssay AID1240 (Sanford-Burnham Center for Chemical Genomics, 2008).

Screen size: about 50,000 compounds; about 800 (1.6%) showed an effect of 50% or more. This excerpt belongs to a sample that is enriched for strong results.

Chain of Bcl-2-like protein 10 (Homo sapiens) (Q9HD36 whole entry, looked up): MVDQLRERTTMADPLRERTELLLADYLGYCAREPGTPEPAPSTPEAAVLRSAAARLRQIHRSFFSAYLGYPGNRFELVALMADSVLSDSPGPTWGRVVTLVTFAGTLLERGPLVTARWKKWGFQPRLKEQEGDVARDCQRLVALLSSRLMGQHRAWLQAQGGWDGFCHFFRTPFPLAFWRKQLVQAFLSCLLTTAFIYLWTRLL

The assay concerns the target Bcl-2-like protein 10 (Homo sapiens) (UniProt Q9HD36). The assay can be described thus: Phenotype converters, Bcl-B/TR3 peptide binding displacement, primary biochemical FP (AID 1240).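 Also: 0% = Bcl-B with tracer peptide and DMSO and 100% = tracer peptide lacking Bcl-B.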 As to conditions: GST-Bcl-B / FITC-TR3 peptide fluorescence polarization; stronger effect = higher value; compound at 3.75 mg/L.
For the molecule `O=C1/C(=C/c2ccco2)SC(=S)N1c1ccc(F)cc1`, the displacement was 7.9%.
`Cc1cccc(OCCn2cc(C=C3C(=O)NC(=S)NC3=O)c3ccccc32)c1`: the displacement stood at 11.2%.
In the case of `C=CCN1C(=O)/C(=C\c2ccc(OCc3ccccc3)c(OCC)c2)SC1=S`, the displacement stood at 49.5%.
Consider `COc1ccccc1N=Cc1c(O)n(-c2ccccc2Cl)c(=O)[nH]c1=O`, for which the displacement is -6.6%.
`COc1ccccc1NC(=O)C(=O)NCC(C)C`: the displacement is 9.1%.
The figure for `Cc1ccc(C(=O)NC(NC(=S)Nc2ccccc2Cl)C(Cl)(Cl)Cl)cc1` (centres undefined) is -10.7%; for `O=C(Oc1ccccc1C(=S)N1CCOCC1)c1cccc([N+](=O)[O-])c1` it is 10.7%; for `O=c1oc2ccccc2cc1-c1nc(-c2ccc(Cl)c(Cl)c2)cs1` it is 61.2%.
In the case of `CCn1c2ccccc2c2cc(NC(=O)Cc3ccc(OC)c(OC)c3)ccc21`, the displacement worked out at -5.2%.
In the case of `CCOC(=O)C1=C(C)OC(N)=C(C#N)C1c1ccc(OC)cc1` (centres undefined), the displacement stood at -10.8%.
The figure for `COC(=O)c1ccccc1P(C)(C)=O` is 1%.
`CC(C)c1ccc(N2C(=O)NC(=O)/C(=C/c3ccccc3O)C2=O)cc1`: the displacement is 0.6%.
Regarding `CC(=O)NC1=NC(=O)/C(=C\c2ccc(Br)o2)S1`, the displacement was 1.4%.
With `CCOC(=O)C1=C(O)CSC1=Nc1ccc([N+](=O)[O-])cc1`, the displacement was 112%.
As for `O=C(NCc1ccccc1)c1nn2c(c1Cl)NC(c1ccc(Cl)cc1)CC2C(F)(F)F` (centres undefined), the displacement is 1.1%.
Then `CCOC(=O)C1=C(C)N=c2s/c(=C\c3cn(C)c4ccccc34)c(=O)n2C1c1cccs1` (centres undefined), with 11.5%; and `N/C(=N\OC(=O)c1ccc(Cl)c([N+](=O)[O-])c1)c1ccccc1`, with -3.2%; and `O=C(CSc1nc(-c2ccccc2)c(-c2ccccc2)o1)Nc1ccccc1`, with -4.2%.
As to `CN1CCN(c2ccc3c4c(cccc24)C(=O)N(CCO)C3=O)CC1`, the displacement stood at 155%.
In the case of `COc1ccccc1-n1c(O)c(C=Nc2ccccc2Cl)c(=O)[nH]c1=O`, the displacement is 1.2%.
As to `O=C(Nc1nc(-c2ccc(F)cc2)cs1)c1ccc(S(=O)(=O)N2CCCCCC2)cc1`, the displacement came out at 129%.
For `Cc1cc(/C=C2\C(=O)NC(=O)N(c3ccccc3)C2=O)c(C)n1-c1cccc([N+](=O)[O-])c1`, the displacement is 9.1%.
For the molecule `CCCOc1ccc(N2C(=O)CC(NCc3cccnc3)C2=O)cc1` (centres undefined), the displacement amounted to 1.7%.
As to `Nc1c(C(=O)c2ccc(Br)cc2)sc2nc(C(F)(F)F)c(C(=O)c3cccs3)cc12`, the displacement stood at 51.1%.
Then `O=C(Nc1ccc(NC(=O)c2ccc(-c3ccc(Cl)cc3Cl)o2)cc1)c1ccccc1`, with 83.5%; and `COc1ccc(/C=C2/SC(=Nc3ccc(O)cc3)NC2=O)cc1`, with -15.9%; and `C=CCN1C(=O)/C(=C\c2ccc3c(c2)OCO3)C(=O)NC1=S`, with 4.4%.
The figure for `Cc1oc2ccc(OCc3c(F)cccc3Cl)cc2c1C(=O)O` is 11.7%.
In the case of `C#CCOc1c(Br)cc(/C=C2\C(=O)NC(=O)N(c3ccc(Cl)cc3)C2=O)cc1OC`, the displacement was -0.6%.
The figure for `Cc1cc(Cl)ccc1OCC(=O)NCC1CCCO1` (centres undefined) is 1.4%.
Then `CCCOc1cccc(NC(=O)c2c(-c3ccccc3)noc2C)c1`, with -5.5%; and `CCCC1=C(C(=O)OCC)C(c2ccc(CC)cc2)NC(=O)N1` (centres undefined), with -8.5%.
For `O=C1/C(=C/c2ccccc2)SC(=S)N1c1ccccc1Cl`, the displacement is -7.4%.
Then `O=C(COc1ccc2ccc(=O)oc2c1)OCc1ccccc1`, with 10.9%.
Turning to `Cc1cc(C=C2C(=O)NC(=S)NC2=O)c(C)n1-c1ccc(Br)cc1`, the displacement worked out at 21%.
With `CC(C)c1nnc(NC(=O)Nc2ccc(Cl)cc2)s1`, the displacement is 2.3%.
In the case of `Cc1ccc(-n2cnc3sc(C)c(C)c3c2=O)cc1`, the displacement is -0.9%.
Consider `CCC1=NN2C(=N)/C(=C/c3ccc(-c4ccccc4[N+](=O)[O-])o3)C(=O)N=C2S1`, for which the displacement is 1.5%.
With `Clc1ccc2nc(N/N=C/c3ccc4c(c3)OCO4)nc(-c3ccccc3)c2c1`, the displacement came out at 83.7%.
Then `O=C1/C(=C/C=C/c2ccccc2)SC(=S)N1C1CCS(=O)(=O)C1` (centres undefined), with 56.9%; and `Cc1ccc(OCc2nc(-c3cccnc3)no2)c(Br)c1`, with 10.7%; and `O=C(N/N=C/c1cccc([N+](=O)[O-])c1)C1CC(=O)N(c2ccc(F)cc2)C1` (centres undefined), with -10.4%.
Take `Cc1cc(C)c(/C(O)=C/c2nc3ccccc3oc2=O)c(C)c1`: the displacement stood at 13.8%.
Take `O=C1C(=O)N(c2ccccc2Br)C(=O)N1c1cccc(Cl)c1`: the displacement came out at 5.7%.
The figure for `Cc1ccc(N(CC(=O)N(Cc2ccccc2)Cc2ccccc2)S(C)(=O)=O)cc1` is -7.5%; for `Cc1ccccc1OCC(=O)Nc1ccccc1CO` it is -7.8%.
The figure for `COC(=O)c1ccc(C(=O)OC)c(NC(=O)/C=C/c2ccco2)c1` is 63.5%; for `COc1ccc(OC)c(NS(=O)(=O)c2cccc([N+](=O)[O-])c2)c1` it is 2.1%.
The figure for `Fc1cccc(-c2nnc3ccc(C(F)(F)F)cn23)c1` is -17%.
As for `CCOC(=O)c1ccc(NC(=O)/C=C/c2ccc(Cl)cc2)cc1`, the displacement came to 16.8%.
In the case of `CCOc1cc(C2NC(=S)NC(C)=C2C(=O)Nc2ccc(Cl)cc2)ccc1O` (centres undefined), the displacement worked out at -3.2%.
Turning to `Cc1ccc(OCC(=O)NN)c(Br)c1`, the displacement came out at -6.5%.
For `CSc1nc2sc3c(c2c(=O)n1Cc1ccccc1)CCN(C)C3`, the displacement is -6.8%.
Turning to `Cc1sccc1/C=N/NC(=O)C1CC1`, the displacement is 3%.
With `Cc1cc(=O)oc2c1c(C)nn2-c1ccc(Br)cc1`, the displacement was 2.1%.
The figure for `CCOC(=O)C(Cc1cc(C)c(CC(C(=O)OCC)C(=O)OCC)cc1C)C(=O)OCC` is -8.7%; for `CCN1CCN(CC(O)CN2CCn3c4c(c5cc(C)ccc53)CCCC42)CC1` (centres undefined) it is 24.7%.
For `CCOC(=O)c1c(NC(=O)c2ccc(OC(C)C)c(OCC)c2)sc2ccccc12`, the displacement was 80%.
Then `Cc1cc(/C=C2\C(=O)NC(=O)N(c3ccc4c(c3)OCO4)C2=O)c(C)n1-c1ccccc1`, with 16.1%; and `Cc1ccc(N2C(=O)NC(=O)/C(=C/c3ccc(-c4ccc(F)cc4)o3)C2=O)cc1`, with 40.5%; and `Cc1ccc(C(=O)NNC(=O)c2ccc3ccccc3c2O)cc1`, with 20.5%.
Then `COc1ccccc1C(=O)Nc1ccc2oc(-c3ccncc3)nc2c1`, with 135%.
As for `COc1ccc(C(=O)Nn2cc3cc([N+](=O)[O-])ccc3n2)cc1`, the displacement was determined as -9.5%.
Then `CC(NC(=O)c1ccccc1)C12CC3CC(CC(C3)C1)C2` (centres undefined), with 39.3%; and `CCCCS(=O)CC(O)COC(C)C` (centres undefined), with -1.5%.
For the molecule `CC(C)CCOC(=O)c1ccc2c3c(onc13)-c1ccccc1C2=O`, the displacement came to 21%.
Regarding `Cc1oc2ccc(OC(C)C(=O)O)cc2c1C(=O)O` (centres undefined), the displacement is 14.7%.
The figure for `O=C(O)CCCCCN1C(=O)C(O)=C(C(=O)/C=C/c2ccccc2)C1c1ccccc1F` (centres undefined) is 1.5%.
For the molecule `Cc1cc(-c2ccccc2)sc1/C(O)=C/c1nc2ccccc2[nH]c1=O`, the displacement came to 112%.
`O=C(Oc1cccc(-c2cnc3ccccc3n2)c1)c1cccc(S(=O)(=O)N2CCOCC2)c1`: the displacement is 225%.
Turning to `Cc1no[n+]([O-])c1COc1ccc(C=C2C(=O)NC(=O)NC2=O)cc1`, the displacement was 2.5%.
On to `CCOC(=O)C1=C(O)CSC1=Nc1ccc(Cl)cc1`, for which the displacement was -6.7%.
As for `Cc1sc2ncn(/N=C/C=C3\N(C)c4ccccc4C3(C)C)c(=O)c2c1C`, the displacement is 75.7%.
With `CC(C)c1ccc(N2C(=O)NC(=O)/C(=C/c3ccc(O)c(O)c3)C2=O)cc1`, the displacement was -20.3%.
The figure for `CCCOc1ccc(Br)cc1/C=C(/C#N)c1nc2ccc(C)cc2[nH]1` is 69.3%; for `O=C1CC(c2ccccc2)CC2=C1C(c1ccc(F)cc1)Nc1ccccc1N2` (centres undefined) it is 2.3%.
For `COc1ccc(Cc2nnc(NC(=O)Nc3ccccc3)s2)cc1`, the displacement was 11.9%.
In the case of `COc1ccc(C=C2NC(=S)N(c3ccccc3)C2=O)c(OC)c1`, the displacement was 3.7%.
As for `Cc1ccc2nc(-c3ccc(NC(=O)c4ccc5c(c4)OCCO5)cc3)sc2c1`, the displacement was 73.2%.
